Measurements taken from PubChem BioAssay (NCATS).
Records with an inconclusive call do not appear. Calls of active or inactive are those of the source. The call rests on the fitted dose curve; in most records, active means well fitted inhibition curve with a large enough effect; inconclusive means small, poorly fitted or top-dose-only effect; inactive means flat fitted curve, though single readings scatter.

Columns and labels:
JCK = assay: qHTS profiling for inhibitors of Plasmodium falciparum proliferation (AID 504749); further: potency means the concentration at half of the fitted maximal effect; conditions: P. falciparum in erythrocytes, SYBR Green DNA, 72 h; series mostly up to 28.7 µM
In short: (§1)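 Parasite proliferation within erythrocytes, 72 h exposure. Endpoint: SYBR Green I fluorescence after overnight lysis at room temperature. Controls: 0.29 uM artemisinin, DMSO.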

N140 = assay: as above; conditions: P. falciparum in erythrocytes, SYBR Green DNA, 72 h; series mostly up to 28.7 µM
In short: as §1

P93_24 = assay: as above; conditions: P. falciparum in erythrocytes, SYBR Green DNA, 72 h; series mostly up to 28.7 µM
In short: as §1

P94_40 = assay: as above; conditions: P. falciparum in erythrocytes, SYBR Green DNA, 72 h; series mostly up to 28.7 µM
In short: as §1

PAD = assay: as above; conditions: P. falciparum in erythrocytes, SYBR Green DNA, 72 h; series mostly up to 28.7 µM
In short: as §1

PC15 = assay: as above; conditions: P. falciparum in erythrocytes, SYBR Green DNA, 72 h; series mostly up to 28.7 µM
In short: as §1

PC26 = assay: as above; conditions: P. falciparum in erythrocytes, SYBR Green DNA, 72 h; series mostly up to 28.7 µM
In short: as §1

PC49 = assay: as above; conditions: P. falciparum in erythrocytes, SYBR Green DNA, 72 h; series mostly up to 28.7 µM
In short: as §1

SC27B = assay: as above; conditions: P. falciparum in erythrocytes, SYBR Green DNA, 72 h; series mostly up to 28.7 µM
In short: as §1

TAB109 = assay: as above; conditions: P. falciparum in erythrocytes, SYBR Green DNA, 72 h; series mostly up to 28.7 µM
In short: as §1

TAB113 = assay: as above; conditions: P. falciparum in erythrocytes, SYBR Green DNA, 72 h; series mostly up to 28.7 µM
In short: as §1

TAB165 = assay: as above; conditions: P. falciparum in erythrocytes, SYBR Green DNA, 72 h; series mostly up to 28.7 µM
In short: as §1

W2 = assay: as above; conditions: P. falciparum in erythrocytes, SYBR Green DNA, 72 h; series mostly up to 28.7 µM
In short: as §1

CRL-7250 = normal cell line; assay: Cytotoxic Profiling of Annotated Libraries Using Quantitative High-Throughput Screening (AID 1296008); conditions: Five cell lines viability, CellTiter-Glo ATP luminescence, 48-72 h; active compounds read low; on max response: on the % scale 0 is the no-effect control and ±100 the full control effect
In short: (§2)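 Compounds were pin-transferred onto cells and incubated 48 or 72 hr at 37 degree Celsius, 95% humidity. CellTiter-Glo was added, plates sat 10 min at room temperature, then ATP-coupled luminescence was imaged as the viability read-out.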

HEK293 = assay: as above; conditions: Five cell lines viability, CellTiter-Glo ATP luminescence, 48-72 h; active compounds read low
In short: as §2

HaCat [1] = assay: as above; conditions: Five cell lines viability, CellTiter-Glo ATP luminescence, 48-72 h; active compounds read low
In short: as §2

KB-3-1 = assay: as above; conditions: Five cell lines viability, CellTiter-Glo ATP luminescence, 48-72 h, active compounds read low
In short: as §2

NIH3T3 = assay: as above; conditions: Five cell lines viability, CellTiter-Glo ATP luminescence, 48-72 h; active compounds read low
In short: as §2

HEK293T = assay: qHTS assay to identify novel small-molecules to repurpose for Merkel cell carcinoma treatment (AID 1296009); conditions: MCC and control cell lines, CellTiter-Glo viability, 72 h; at 44.8 µM (top of the series) unless noted
In short: (§3)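 qHTS format: cells treated with library compounds in DMSO across 8 (NPC) or 11 (MIPE) concentrations. Readout after 72 hr at 37 degree celsius was CellTiter-Glo luminescence.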

HACAT [2] = assay: as above; conditions: MCC and control cell lines, CellTiter-Glo viability, 72 h; at 44.8 µM (top of the series) unless noted
In short: as §3
Further: nearly all actives have a fitted effect of over 60% in size.

Cc1c(C)c2c(c(C)c1OC(=O)c1cccnc1)CC[C@@](C)(CCC[C@H](C)CCC[C@H](C)CCCC(C)C)O2
inactive: Potency (JCK) | Potency (N140) | Potency (P93_24) | Potency (P94_40) | Potency (PAD) | Potency (PC15) | Potency (PC26) | Potency (PC49) | Potency (SC27B) | Potency (TAB109) | Potency (TAB113) | Potency (TAB165) | Potency (W2) | outcome (CRL-7250) | max response (HEK293) -1.31% | max response (HaCat [1]) 0.9% | max response (KB-3-1) 1.29% | outcome (NIH3T3)

CC(=O)N(CC(O)CO)c1c(I)c(C(=O)NCC(O)CO)c(I)c(C(=O)NCC(O)CO)c1I (stereo unspecified)
inactive: Potency (JCK) | Potency (P94_40) | Potency (PC49) | Potency (SC27B) | Potency (TAB109) | outcome (CRL-7250) | max response (HEK293) 1.45% | max response (HaCat [1]) 3.3% | max response (KB-3-1) -10.7% | outcome (NIH3T3)

CCCCCCCC(=O)OCC(O)CO (stereo unspecified)
inactive: Potency (JCK) | Potency (N140) | Potency (P93_24) | Potency (P94_40) | Potency (PAD) | Potency (PC15) | Potency (PC26) | Potency (PC49) | Potency (SC27B) | Potency (TAB109) | Potency (TAB113) | Potency (TAB165) | Potency (W2) | max response (CRL-7250) -18.7% | max response (HEK293) -8.91% | max response (HaCat [1]) -12% | max response (KB-3-1) -2.18% | max response (NIH3T3) -10.3%

Cc1cc(=O)[nH]c(=S)[nH]1
inactive: Potency (JCK) | Potency (N140) | Potency (P93_24) | Potency (P94_40) | Potency (PAD) | Potency (PC15) | Potency (PC26) | Potency (PC49) | Potency (SC27B) | Potency (TAB109) | Potency (TAB113) | Potency (TAB165) | Potency (W2) | max response (CRL-7250) 1.13% | max response (HEK293) -1.11% | max response (HaCat [1]) -13.5% | max response (KB-3-1) -0.427% | outcome (NIH3T3)

O=C(O)c1ccc(OCCCOc2ccc(C(=O)O)cc2)cc1
inactive: Potency (JCK) | Potency (N140) | Potency (P93_24) | Potency (P94_40) | Potency (PAD) | Potency (PC15) | Potency (PC26) | Potency (PC49) | Potency (SC27B) | Potency (TAB109) | Potency (TAB113) | Potency (TAB165) | Potency (W2) | max response (CRL-7250) -0.605% | max response (HEK293) -0.863% | max response (HaCat [1]) -3.27% | max response (KB-3-1) 3.43% | max response (NIH3T3) 2.41%

COc1cc(C(=O)NCCCCCC(=O)O)cc(OC)c1OC
inactive: Potency (N140) | Potency (P93_24) | Potency (P94_40) | Potency (PAD) | Potency (PC15) | Potency (PC26) | Potency (PC49) | Potency (SC27B) | Potency (TAB109) | Potency (TAB113) | Potency (TAB165) | max response (CRL-7250) -1.11% | outcome (HEK293) | max response (HaCat [1]) 4.84% | max response (KB-3-1) 1.07% | max response (NIH3T3) 3.71% | outcome (HEK293T)

Cc1cc(O)cc(C)c1Cl
inactive: Potency (SC27B) | max response (CRL-7250) -1.3% | outcome (HEK293) | outcome (HaCat [1]) | max response (NIH3T3) 1.17% | outcome (HACAT [2]) | outcome (HEK293T)
active: Potency (PC26) 12 µM | Potency (W2) 7.57 µM

NS(=O)(=O)c1ccc(NC(=O)CCC(=O)O)cc1
inactive: Potency (JCK) | Potency (N140) | Potency (P93_24) | Potency (P94_40) | Potency (PAD) | Potency (PC15) | Potency (PC26) | Potency (PC49) | Potency (SC27B) | Potency (TAB109) | Potency (TAB113) | Potency (TAB165) | Potency (W2) | max response (CRL-7250) -4.29% | max response (HEK293) -0.661% | outcome (HaCat [1]) | outcome (NIH3T3) | outcome (HACAT [2])

COc1ccc2cc(CCC(C)=O)ccc2c1
inactive: Potency (JCK) | Potency (N140) | Potency (P93_24) | Potency (P94_40) | Potency (PAD) | Potency (PC15) | Potency (PC26) | Potency (PC49) | Potency (SC27B) | Potency (TAB109) | Potency (TAB113) | Potency (TAB165) | Potency (W2) | outcome (CRL-7250) | outcome (HEK293) | outcome (HaCat [1]) | max response (NIH3T3) -0.0731% | outcome (HACAT [2]) | outcome (HEK293T)

O=C(O)c1ccc[n+]([O-])c1
inactive: Potency (JCK) | Potency (N140) | Potency (P93_24) | Potency (P94_40) | Potency (PAD) | Potency (PC15) | Potency (PC26) | Potency (PC49) | Potency (SC27B) | Potency (TAB109) | Potency (TAB113) | Potency (TAB165) | Potency (W2) | outcome (CRL-7250) | max response (HEK293) -0.144% | outcome (HaCat [1]) | outcome (NIH3T3) | outcome (HACAT [2])

CCN(CC)C(=O)c1cccc(C)c1
inactive: Potency (JCK) | Potency (N140) | Potency (P93_24) | Potency (P94_40) | Potency (PAD) | Potency (PC15) | Potency (PC26) | Potency (PC49) | Potency (SC27B) | Potency (TAB109) | Potency (TAB113) | Potency (TAB165) | Potency (W2) | outcome (CRL-7250) | max response (HEK293) 0.224% | outcome (HaCat [1]) | outcome (NIH3T3) | outcome (HACAT [2])

O=C(NCC(O)CO)c1c(I)c(C(=O)NCC(O)CO)c(I)c(N(CCO)C(=O)CO)c1I (stereo unspecified)
inactive: max response (CRL-7250) -2.46% | max response (HEK293) -0.64% | outcome (HaCat [1]) | max response (NIH3T3) 2.96% | outcome (HACAT [2])

CC(=O)N[C@@H](Cc1ccc(O)cc1)C(=O)O
inactive: Potency (JCK) | Potency (N140) | Potency (P93_24) | Potency (P94_40) | Potency (PAD) | Potency (PC15) | Potency (PC26) | Potency (PC49) | Potency (SC27B) | Potency (TAB109) | Potency (TAB113) | Potency (TAB165) | max response (CRL-7250) -1.56% | max response (HEK293) -2.21% | outcome (HaCat [1]) | max response (NIH3T3) -2.52% | outcome (HACAT [2])

O=C(Cn1ccnc1[N+](=O)[O-])NCc1ccccc1
inactive: Potency (JCK) | Potency (N140) | Potency (P93_24) | Potency (P94_40) | Potency (PAD) | Potency (PC15) | Potency (PC26) | Potency (PC49) | Potency (SC27B) | Potency (TAB109) | Potency (TAB113) | Potency (TAB165) | Potency (W2) | max response (CRL-7250) 0.299% | max response (HEK293) -3.43% | outcome (HaCat [1]) | max response (NIH3T3) 3.14% | outcome (HACAT [2])
